Laboratory results as given in PubChem BioAssay.
The source made the active and inactive calls.

How the values were obtained:
[1] = small molecules captured by biotinylated probe aFSTL3 – biochemical, small-molecule microarray, fluorescence 635/667, stem cell growth factor project, primary screen (AID 1064); conditions: higher = more signal;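 further: measures binding of the biotinylated anti-FSTL3 antibody to printed compounds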
[2] = binders from COS7 lysate, DM2A8 probe, primary screen, torsin A project, cell lysate, small-molecule microarray, fluorescence 635/667 (AID 1065); conditions: higher = more signal, COS7 lysate expressing mutant human TOR1A
[3] = small molecules captured by biotinylated probe aFGF2 – biochemical, small-molecule microarray, fluorescence 635/667, stem cell growth factor project, primary screen (AID 1067); conditions: higher = more signal;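 further: measures binding of biotinylated aFGF2 protein to printed compounds on slides; z-score merges feature fluorescence and signal-to-noise across triplicate slides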
[4] = small molecules captured by biotinylated probe aFGF10 – biochemical, small-molecule microarray, fluorescence 635/667, stem cell growth factor project, primary screen (AID 1071); conditions: higher = more signal;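 further: score merges 667 nm spot intensity and signal to noise from triplicate slides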
[5] = molecular target: Neurogenic locus notch homolog protein 2 (Homo sapiens) (UniProt Q04721); assay: small molecules binding Notch2 protein – biochemical, small-molecule microarray, 635 nm fluorescence, stem cell growth factors, primary screen (AID 1073); conditions: higher = more signal
Sequence of Neurogenic locus notch homolog protein 2 (Homo sapiens) (Q04721 whole entry, looked up, canonical isoform): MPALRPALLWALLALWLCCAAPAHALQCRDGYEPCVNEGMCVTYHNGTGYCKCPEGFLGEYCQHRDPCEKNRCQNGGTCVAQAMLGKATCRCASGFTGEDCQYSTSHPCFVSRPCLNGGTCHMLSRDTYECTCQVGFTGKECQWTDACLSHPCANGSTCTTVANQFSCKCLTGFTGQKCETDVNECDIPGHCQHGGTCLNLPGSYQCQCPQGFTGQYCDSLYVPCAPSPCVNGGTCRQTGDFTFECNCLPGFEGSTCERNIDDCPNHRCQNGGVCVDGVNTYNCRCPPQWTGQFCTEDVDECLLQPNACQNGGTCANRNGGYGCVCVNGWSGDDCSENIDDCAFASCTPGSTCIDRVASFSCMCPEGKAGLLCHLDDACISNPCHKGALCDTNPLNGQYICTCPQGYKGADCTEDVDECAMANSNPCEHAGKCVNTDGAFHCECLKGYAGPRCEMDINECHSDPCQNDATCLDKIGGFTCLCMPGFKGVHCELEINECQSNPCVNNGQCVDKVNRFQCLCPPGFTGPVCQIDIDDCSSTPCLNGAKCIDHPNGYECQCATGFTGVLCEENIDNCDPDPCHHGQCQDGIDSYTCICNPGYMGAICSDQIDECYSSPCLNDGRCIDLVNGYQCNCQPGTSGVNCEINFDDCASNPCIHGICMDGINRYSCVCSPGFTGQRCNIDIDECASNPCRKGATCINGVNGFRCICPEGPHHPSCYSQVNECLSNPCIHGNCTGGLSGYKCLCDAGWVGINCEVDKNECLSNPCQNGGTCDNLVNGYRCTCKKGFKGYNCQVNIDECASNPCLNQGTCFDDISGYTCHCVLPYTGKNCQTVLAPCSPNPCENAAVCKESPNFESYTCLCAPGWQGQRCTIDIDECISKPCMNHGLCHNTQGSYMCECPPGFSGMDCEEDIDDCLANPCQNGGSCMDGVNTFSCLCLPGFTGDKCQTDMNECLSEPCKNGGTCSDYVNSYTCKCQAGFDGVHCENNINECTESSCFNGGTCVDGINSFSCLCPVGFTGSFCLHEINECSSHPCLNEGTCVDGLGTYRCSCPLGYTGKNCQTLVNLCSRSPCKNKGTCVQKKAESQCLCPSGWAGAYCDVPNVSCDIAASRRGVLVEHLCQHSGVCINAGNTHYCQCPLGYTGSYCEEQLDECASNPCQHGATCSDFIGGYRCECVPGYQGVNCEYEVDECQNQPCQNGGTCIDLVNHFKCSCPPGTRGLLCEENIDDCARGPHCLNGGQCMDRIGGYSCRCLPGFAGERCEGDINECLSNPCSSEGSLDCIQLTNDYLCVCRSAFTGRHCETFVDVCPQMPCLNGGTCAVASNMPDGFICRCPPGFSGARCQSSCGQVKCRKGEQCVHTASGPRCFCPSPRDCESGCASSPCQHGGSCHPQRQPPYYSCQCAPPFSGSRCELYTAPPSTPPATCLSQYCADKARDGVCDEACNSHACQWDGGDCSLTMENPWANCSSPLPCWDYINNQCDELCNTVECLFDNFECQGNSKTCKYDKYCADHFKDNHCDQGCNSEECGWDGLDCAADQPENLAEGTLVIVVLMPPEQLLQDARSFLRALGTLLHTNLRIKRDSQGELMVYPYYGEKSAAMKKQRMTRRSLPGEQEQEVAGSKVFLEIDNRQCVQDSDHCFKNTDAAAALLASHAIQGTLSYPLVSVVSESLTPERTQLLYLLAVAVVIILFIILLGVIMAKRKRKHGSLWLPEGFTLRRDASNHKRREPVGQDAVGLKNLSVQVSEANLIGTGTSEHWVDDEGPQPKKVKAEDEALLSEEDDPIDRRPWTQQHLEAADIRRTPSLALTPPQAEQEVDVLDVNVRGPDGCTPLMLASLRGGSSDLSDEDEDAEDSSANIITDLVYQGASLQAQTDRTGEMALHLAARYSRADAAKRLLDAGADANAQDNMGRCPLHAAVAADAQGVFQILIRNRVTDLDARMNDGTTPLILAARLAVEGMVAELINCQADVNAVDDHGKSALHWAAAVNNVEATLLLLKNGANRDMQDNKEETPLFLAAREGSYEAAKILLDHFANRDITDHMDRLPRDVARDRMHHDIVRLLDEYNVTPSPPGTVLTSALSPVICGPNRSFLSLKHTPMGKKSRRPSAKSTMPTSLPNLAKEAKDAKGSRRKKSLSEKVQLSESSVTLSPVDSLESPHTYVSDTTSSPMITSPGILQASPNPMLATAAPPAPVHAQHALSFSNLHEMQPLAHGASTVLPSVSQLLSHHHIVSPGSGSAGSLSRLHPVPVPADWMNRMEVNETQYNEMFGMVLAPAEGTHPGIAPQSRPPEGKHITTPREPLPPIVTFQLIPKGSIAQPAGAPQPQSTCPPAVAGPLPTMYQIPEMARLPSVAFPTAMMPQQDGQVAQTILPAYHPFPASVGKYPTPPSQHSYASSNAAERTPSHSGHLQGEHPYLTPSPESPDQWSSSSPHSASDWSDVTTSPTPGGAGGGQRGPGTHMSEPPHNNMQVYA

[6] = molecular target: Pro-neuregulin-1, membrane-bound isoform (Homo sapiens) (UniProt Q02297); assay: small molecules binding neuregulin-1 protein – biochemical, small-molecule microarray, fluorescence 635/667, psychiatric disease protein project, primary screen (AID 1075); conditions: NRG1 binding, 635 nm fluorescence, higher = more signal;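 further: score combines 667 nm spot fluorescence with signal to noise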
Sequence of Pro-neuregulin-1, membrane-bound isoform (Homo sapiens) (Q02297 whole entry, looked up, the tested form may be a part, canonical isoform): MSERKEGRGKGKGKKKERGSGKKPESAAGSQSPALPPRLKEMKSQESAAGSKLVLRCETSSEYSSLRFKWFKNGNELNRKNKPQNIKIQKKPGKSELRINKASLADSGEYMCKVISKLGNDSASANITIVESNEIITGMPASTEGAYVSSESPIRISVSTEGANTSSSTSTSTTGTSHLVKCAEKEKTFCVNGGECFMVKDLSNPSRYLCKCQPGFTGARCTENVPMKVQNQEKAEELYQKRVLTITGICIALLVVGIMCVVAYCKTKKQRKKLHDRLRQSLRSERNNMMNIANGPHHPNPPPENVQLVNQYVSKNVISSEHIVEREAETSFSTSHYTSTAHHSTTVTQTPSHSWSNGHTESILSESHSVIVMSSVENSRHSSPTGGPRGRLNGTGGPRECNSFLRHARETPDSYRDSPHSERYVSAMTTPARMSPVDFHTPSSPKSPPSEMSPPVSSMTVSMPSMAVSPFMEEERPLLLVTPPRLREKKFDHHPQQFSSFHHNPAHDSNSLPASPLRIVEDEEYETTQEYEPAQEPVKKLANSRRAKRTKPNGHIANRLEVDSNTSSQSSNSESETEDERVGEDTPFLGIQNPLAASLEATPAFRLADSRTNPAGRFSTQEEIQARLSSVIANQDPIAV

[7] = tested on: Neuregulin-1 EGF-like domain; assay: small molecules binding NRG1 EGF domain – biochemical, small-molecule microarray, 635 nm fluorescence, primary screen (AID 1081); conditions: higher = more signal;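 further: binding of the protein to compounds printed on small-molecule microarray slides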
[8] = FRG1 expression reporter modulators in myotubes – cell-based, C2C12 myotubes, firefly/Renilla luciferase, luminescence, FRG1 inhibition for FSHD, primary screen (AID 1084); conditions: FRG1 promoter luciferase, higher = more signal, called active from +8 up or from −8 down
[9] = small molecules captured by biotinylated probe aFST – biochemical, small-molecule microarray, fluorescence 635/667, stem cell growth factor project, primary screen (AID 1086); conditions: higher = more signal;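 further: score merges 667 nm fluorescence with signal-to-noise of each printed compound spot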
[10] = binders of probe aHhip on microarray, primary screen, stem cell growth factor project, biochemical, small-molecule microarray, fluorescence 635/667 (AID 1087); conditions: higher = more signal;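 further: score merges spot fluorescence at 667nm with spot signal to noise ratio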

SMILES | composite z-score [1] | composite z-score [2] | composite z-score [3] | composite z-score [4] | composite z-score [5] | composite z-score [6] | composite z-score [7] | z-score [8] | composite z-score [9] | composite z-score [10]
COC(=O)[C@H](C)NC(=O)CCC1CC(OC(=O)NCc2cccc3ccccc23)CC2(CCCC(COC(=O)NCCc3ccc(Cl)cc3)O2)O1 (stereo not given in full) | -0.489 | -0.0486 | -0.0788 | 0.487 | 1.09 | 0.567 | 0.73 | 1.93 (inactive) | 0.171 | -0.0994
COC(=O)[C@H]1COC(c2ccc(OCCCO)cc2)=N1 | 0.971 | -0.354 | -0.0425 | -0.576 | 0.115 | -0.0556 | 0.207 | 0.97 (inactive) | 0.179 | -0.0618
O=C1[C@H]2[C@H]3[C@H](O)[C@H](O)CC(=NOC[C@@H](O)COCc4ccco4)[C@H]3CC[C@H]2C(=O)N1Cc1ccc2c(c1)OCO2 | -0.707 | 1.73 | -0.204 | -0.143 | -0.282 | -0.621 | 0.561 | 0.316 (inactive) | -0.3 | -0.44
CCc1cccc(NC(=O)O[C@H]2[C@H](OC(=O)Nc3ccc4c(c3)OCO4)[C@@H](OC(=O)Nc3ccc4c(c3)OCO4)[C@@H](OC)O[C@@H]2CO)c1 | -0.263 | 1.45 | 0.225 | 1 | 1.49 | -0.396 | 1.25 | 8.02 (active) | 0.507 | -0.15
COC(=O)[C@H](C)NC(=O)CCC1CC(OC(=O)NCCc2ccc(F)cc2)CC2(CCCC(COC(=O)NCCc3ccc(Cl)cc3)O2)O1 (stereo not given in full) | -0.655 | 1.39 | -0.0579 | 0.812 | 1.15 | 0.691 | 0.595 | 1.11 (inactive) | 0.393 | -0.0672
CCCNC(=O)[C@@H]1c2ccccc2C(=O)N(Cc2ccccc2Cl)[C@H]1c1ccc(CO)cc1 | 0.198 | 0.274 | 0.0336 | 0.633 | 1.17 | 0.963 | 1.21 | -1.18 (inactive) | 0.703 | -0.216
COc1ccc(O[C@H]2C=C[C@@H](c3ccccc3)O[C@@H]2COC(=O)CCC(C)=NO[C@@H](C)c2cc(-c3c(C)cc(C)cc3C)no2)cc1 | -0.0675 | -0.499 | -0.199 | -0.522 | -1.07 | -0.524 | -1.08 | 0.0014 (inactive) | -0.666 | -0.237
CC(C)(C)N1C(=O)[C@H]2[C@H]3[C@H](O)[C@H](O)CC(=NO[C@@H]4O[C@H](CO)[C@@H](O)[C@H](O)[C@H]4O)[C@@H]3CC[C@H]2C1=O | -0.549 | -0.151 | -0.0854 | 0.705 | 0.572 | 0.722 | 1.08 | 0.677 (inactive) | 0.135 | -0.0994
COC(=O)[C@H](C)NC(=O)CCC1CC(OC(=O)NCc2cccc3ccccc23)CC2(CCCC(COC(=O)NCC3CCCCC3)O2)O1 (stereo not given in full) | -0.641 | 0.585 | -0.0775 | 0.406 | 1.34 | 1.06 | 1.16 | 0.619 (inactive) | 0.715 | 0.21
CCOC(=O)[C@H](Cc1ccccc1)NC(=O)CCC1CC(OC(=O)NCc2ccc3c(c2)OCO3)CC2(CCCC(COC(=O)NCC(c3ccccc3)c3ccccc3)O2)O1 (stereo not given in full) | -0.655 | 0.805 | -0.151 | 0.211 | 0.883 | 0.716 | 1.03 | 1.26 (inactive) | 0.359 | -0.306
[N-]=[N+]=Nc1ccccc1C[C@@]1(C(N)=O)N=C(c2ccc(OCCCO)cc2)O[C@@H]1c1ccccc1 | 1.57 | 0.49 | 0.0249 | 0.296 | 0.975 | 1.05 | 1.16 | 1.23 (inactive) | 0.784 | -0.181
Cc1ccc(S[C@]2(C(=O)O)CC(=O)N(Cc3ccccc3)[C@@H]2c2ccc(CO)cc2I)cc1 | 0.481 | -0.421 | -0.0494 | -0.333 | -0.143 | 1.8 | 1.03 | -0.406 (inactive) | -0.255 | -0.0994
COC(=O)[C@@]1(Cc2ccc(OC)cc2)[C@H]2c3cc(C(=O)N4CCCC4)n(Cc4cc(F)c(F)c(F)c4)c3C[C@H]2CN1C(=O)c1ccccc1 | 2.91 | 1.05 | 0.746 | 1.19 | 1.82 | 1.62 | 1.19 | -0.104 (inactive) | 3.01 | 1.88
CN1C(=O)[C@@]2(CCC(=O)OC(C)(C)C)N=C(c3ccc(OCCCO)cc3)O[C@H]2c2ccccc21 | -0.195 | 0.756 | -0.0948 | 0.124 | 0.244 | 0.859 | 1.13 | -0.105 (inactive) | 0.183 | -0.186
CC(C)NC(=O)[C@@H]1c2ccccc2C(=O)N(CC23CC4CC(CC(C4)C2)C3)[C@H]1c1ccc(CO)cc1 | -0.438 | -0.0125 | -0.0277 | 0.0767 | 1.38 | 0.93 | 1.27 | -3.34 (inactive) | 0.839 | -0.434
O=C(NN=C1C[C@@H](O)[C@@H](O)[C@@H]2[C@@H]3C(=O)N(c4cccc(Oc5ccccc5)c4)C(=O)[C@@H]3CC[C@@H]12)OCc1ccccc1 | 0.103 | -0.336 | -0.0891 | 0.0457 | 0.222 | 0.259 | -0.157 | 0.31 (inactive) | 0.274 | 0.2

SMILES | composite z-score [1] | composite z-score [2] | composite z-score [3] | composite z-score [4] | composite z-score [5] | composite z-score [6] | composite z-score [7] | z-score [8] | composite z-score [9] | composite z-score [10]
O=C1[C@H]2[C@H]3[C@H](O)[C@H](O)CC(=NOCc4ccccc4)[C@H]3CC[C@H]2C(=O)N1c1cccc(Oc2ccccc2)c1 | -0.602 | 0.154 | -0.052 | 0.919 | 0.554 | 0.391 | 1.16 | 0.335 (inactive) | 0.4 | 0.0053
CCOC(=O)NN=C1C[C@@H](O)[C@@H](O)[C@@H]2[C@@H]3C(=O)N(CC)C(=O)[C@@H]3CC[C@@H]12 | -0.415 | 0.377 | -0.0355 | 0.72 | 0.797 | -0.008 | 0.672 | 0.323 (inactive) | 0.713 | -0.201
CCOC(=O)NN=C1C[C@@H](O)[C@@H](O)[C@@H]2[C@@H]3C(=O)N(C[C@@H]4CCCO4)C(=O)[C@@H]3CC[C@@H]12 | -0.216 | 0.0306 | -0.0786 | 0.454 | 0.453 | 0.121 | 0.69 | 0.52 (inactive) | 0.0701 | -0.0994
O=C(NN=C1C[C@@H](O)[C@@H](O)[C@@H]2[C@@H]3C(=O)N(c4ccc(F)cc4F)C(=O)[C@@H]3CC[C@@H]12)OCc1ccccc1 | -0.105 | 0.361 | -0.0845 | 0.215 | 0.283 | 0.113 | -0.882 | 0.228 (inactive) | 0.51 | -0.0672
C#C[C@@H](CC)O[Si](C#Cc1ccc(Oc2ccccc2)cc1)(C(C)C)C(C)C | -0.321 | 0.438 | -0.201 | 0.247 | 0.824 | 0.108 | 0.0426 | 0.364 (inactive) | 0.168 | -0.0193
C=CC[C@@H]1C=C[C@H](ON=C[C@@H](OC)[C@H](C)C=CCC(=O)OC)[C@@H](CO)O1 | -0.147 | 0.827 | -0.0493 | 0.223 | -0.203 | 0.161 | 0.528 | 0.813 (inactive) | 0.0886 | -0.0346
COCCCNC(=O)[C@]1(Cc2ccccc2)N=C(c2ccc(OCCCO)cc2)O[C@@H]1c1ccccc1 | 0.206 | -0.0225 | -0.01 | 0.791 | 0.967 | 1.54 | 1.04 | -1.33 (inactive) | 0.584 | -0.0645
CCOC(=O)[C@H](CC(C)C)NC(=O)CCC1CC(OC(=O)NCc2cccc3ccccc23)CC2(CCCC(COC(=O)NCCc3ccccc3OC)O2)O1 (stereo not given in full) | -0.414 | 0.301 | -0.108 | 0.433 | 1.14 | 0.174 | 0.882 | 0.0171 (inactive) | 0.402 | -0.134
COc1ccc([Si](C)(C)[C@@H]2[C@@H](CCO)O[C@]3(C(=O)N(Cc4ccc(NC(C)=O)cc4)c4ccccc43)[C@H]2C)cc1 | -0.189 | 1.05 | -0.0049 | 1.18 | 1.47 | 1.66 | 1.24 | -4.04 (inactive) | 0.17 | 0.0373
COc1ccc(OC[C@H]2Cc3c(-c4ccccc4)nc4c(c3CO2)CN(CCOc2ccccc2)CC4)cc1 | -0.133 | 0.228 | -0.172 | 0.79 | 1.16 | 0.679 | 1.11 | 0.114 (inactive) | 0.491 | -0.0618
C=CCOC(=O)[C@H]1[C@@H]2C(=O)O[C@@H](c3ccccc3)[C@@H](c3ccccc3)N2[C@@H](c2ccc(OCCOC(=O)[C@H]3C[C@H]4C(=O)N5CCC[C@H]5C(=O)N4[C@H]3c3cccc(OCCO)c3)cc2)[C@]12C(=O)Nc1ccc(I)cc12 | 1.82 | 1.9 | 0.522 | 0.92 | 1.47 | 2.91 | 1.47 | 1.07 (inactive) | 2.63 | 0.794
O=C1c2ccccc2[C@@]2(Cc3ccccc3N(C3CC3)C2=O)[C@H](c2ccc(CO)cc2)N1Cc1ccccc1C(F)(F)F | 0.748 | -0.686 | -0.0507 | 0.157 | -1.11 | 0.809 | -0.0465 | -0.455 (inactive) | -0.0438 | 0.151
CCOC(=O)C1=CC[C@H]2C(=O)N(CC)C(=O)[C@@H]12 | -0.537 | 0.448 | -0.0715 | 0.772 | 0.937 | 0.98 | 1.11 | 0.937 (inactive) | 0.406 | 0.176
CC(C)=CCCC(C)=CCON=C1C[C@@H](O)[C@@H](O)[C@@H]2[C@@H]3C(=O)N(C[C@@H]4CCCO4)C(=O)[C@@H]3CC[C@@H]12 | -0.518 | 1 | -0.134 | 0.84 | 0.449 | 0.614 | 1.08 | -0.24 (inactive) | 0.28 | 0.0749
CCN1C(=O)[C@H]2[C@H]3[C@H](O)[C@H](O)CC(=NOCc4ccccc4)[C@H]3CC[C@H]2C1=O | -0.5 | 0.391 | -0.116 | 0.611 | 0.262 | -0.0759 | -0.0363 | 0.273 (inactive) | 0.214 | -0.226
C=CC[C@]1(C(=O)NCc2ccccc2)N=C(c2ccc(OCCCO)cc2)O[C@H]1c1ccccc1 | 0.674 | 1.1 | -0.0131 | -0.439 | 0.007 | 1.51 | 1.26 | -0.97 (inactive) | 0.991 | -0.0645
